One compound from PubChem BioAssay AID2163 (National Center for Advancing Translational Sciences (NCATS), 2009) can be followed below.

Structures are written as SMILES. This is one part of the list. The source made the active and inactive calls.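 How the source made its calls: active means compounds that slowed 12-hLO product formation enough to yield a measured IC50 potency; inactive means the rest.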

Sequence of Polyunsaturated fatty acid lipoxygenase ALOX12 (Homo sapiens) (P18054 whole entry, looked up): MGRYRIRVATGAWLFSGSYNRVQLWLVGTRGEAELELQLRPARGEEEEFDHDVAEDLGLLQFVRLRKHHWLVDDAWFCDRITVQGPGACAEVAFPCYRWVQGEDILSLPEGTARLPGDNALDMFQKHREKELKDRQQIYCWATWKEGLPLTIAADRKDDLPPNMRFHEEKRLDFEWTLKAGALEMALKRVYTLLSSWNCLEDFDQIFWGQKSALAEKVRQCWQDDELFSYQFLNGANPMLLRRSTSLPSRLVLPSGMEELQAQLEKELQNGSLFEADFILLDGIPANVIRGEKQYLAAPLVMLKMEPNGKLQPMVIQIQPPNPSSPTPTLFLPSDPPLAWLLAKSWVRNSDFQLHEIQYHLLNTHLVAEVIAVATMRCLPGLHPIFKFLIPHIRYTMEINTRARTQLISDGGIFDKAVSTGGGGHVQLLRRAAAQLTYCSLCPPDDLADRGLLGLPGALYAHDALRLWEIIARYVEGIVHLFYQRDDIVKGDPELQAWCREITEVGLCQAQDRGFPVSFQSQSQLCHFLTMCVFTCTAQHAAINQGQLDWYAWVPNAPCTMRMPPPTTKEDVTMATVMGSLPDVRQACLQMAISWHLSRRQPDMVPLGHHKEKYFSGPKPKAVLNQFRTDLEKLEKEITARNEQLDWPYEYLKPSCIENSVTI

The target of this test is Polyunsaturated fatty acid lipoxygenase ALOX12 (Homo sapiens) (UniProt P18054). Briefly: Cuvette-Based Assay for Inhibitors of 12-hLO (12-human lipoxygenase): 8HQ Series - Round 1. The note with it: purified 12-hLO, cuvette UV 234 nm product formation. The protocol:
Assay Provider: Holman, T.R., University of California, Santa Cruz Screening Center PI: Austin, Christopher P. Screening Center: NIH Chemical Genomics Center The enzyme activity of 12-hLO was determined by a direct measurement of product formation by monitoring the absorbance at 234 nm in a 2 mL cuvette. IC50 values of inhibitors were obtained by measuring the enzymatic rate at a variety of concentrations (Carroll et al, Segraves et al).
For control experiments, 2 mL of substrate buffer (10 uM arachidonic acid / 25 mM HEPES / 0.01% (v/v) Triton X-100, pH 8.0) was aliquoted in a cuvette with a magnetic stir bar. After equilibrium was ensured, an aliquot of inhibitor solvent was added (DMSO), and equilibrium was once again assured. The reaction was started by adding enzyme to the cuvette and the reaction was followed until completed. The inhibition experiments were performed as above, except the actual inhibitory compound was added instead of vehicle. To achieve an IC50, typically 5 concentrations of the inhibitor were studied. If the inhibitor concentration was constant, then five different reaction volumes were used. […] 3; No change in absorbance ensured. […] 5; No change in absorbance ensured. […]
Consider `CC(=O)NC(c1cccs1)c1cc(Cl)c2cccnc2c1O` (stereo unspecified), for which the Potency was 1000 nM (active).
